PubChem BioAssay (EPA / NIEHS)
The source made the active and inactive calls. Rule for the calls: active = hit-call score of the fitted dose curve at least 0.9, where 1 is the maximum; inactive = score below 0.9.

Each compound was assayed on Decorin, DCN (gene 1634) (assay: BSK_MyoF_Decorin: BioMAP Diversity Plus: MyoF Assay for Decorin Biomarker Activity (AID 2284265)). Settings: primary human lung fibroblasts.
Description: BSK_MyoF is a cell-based, multiplexed-readout assay that uses lung fibroblasts, […], with measurements taken at 24 hours after chemical dosing in a microplate: 96-well plate.BSK_MyoF_Decorin is an assay component measured in the BSK_MyoF assay. It measures Decorin antibody related to regulation of gene expression using ELISA technology.Data from the assay component BSK_MyoF_Decorin was analyzed at the endpoint, BSK_MyoF_Decorin, in the positive analysis fitting direction relative to DMSO as the negative control and baseline of activity. Using a type of binding reporter, gain or loss-of-signal activity can be used to understand protein changes. To generalize the intended target to other relatable targets, this assay endpoint is annotated to the 'cell adhesion molecules' intended target family, where the subfamily is 'decorin'.
The levels of cell surface (or secreted, indicated by the prefix "s") biomarker endpoints were measured by ELISA. Overt cytotoxicity to cells in confluent adherent cultures (all systems other than the BT system) was assessed by measuring total protein levels using sulforhodamine B (SRB) staining in parallel cultures at the time of biomarker measurements, indicated as SRB endpoints. For proliferation assays for adherent cell types, individual cell types are cultured at sub-confluence and relative cell numbers quantified by SRB staining at time points optimized for each system (48 h: 3C and CASM3C systems; 72 h: BT and HDF3CGF systems; 96 h: SAg system). SRB was performed by staining cells with 0.1% SRB after fixation with 10% TCA and reading wells at 560 nm.Viability and proliferation of PBMC (T cells) was quantified by Alamar Blue reduction for the SAg and BT systems. For PBMC viability (referred to as PBMC Cytotoxicity within the assay endpoint names), cells were plated (75,000/well in a 96-well plate) and then chemical samples added for 1 h before addition of activators, SEB and TSST-1 (20 ng/mL final concentration each). Cells were incubated for 90 h. Then, Alamar Blue (20 uL/well) (Invitrogen, Cat DAL1100) was added for 6 h, and the plates were read with a fluorescence microplate reader at 546/580 nm (excitation/emission). For PBMC proliferation, cells were plated and activated as above but incubated for only 16 h prior to addition of Alamar Blue. Plates were read after 6 h.

| Compound | outcome | AC50 |
| --- | --- | --- |
| c1ccc(-c2ccccn2)nc1 | inactive |  |
| CCO[Si](CCCN=C=O)(OCC)OCC | inactive |  |
| S=C(NC1CCCCC1)NC1CCCCC1 | inactive |  |
| CC(C)(c1cc(Br)c(OCCO)c(Br)c1)c1cc(Br)c(OCCO)c(Br)c1 |  | 9.76 µM (active) |
| C#CC1(O)CC[C@H]2[C@@H]3CCC4=CCCC[C@@H]4[C@H]3CC[C@@]21C (some centres not stated) |  | 31.4 µM (active) |
| CCCCNc1ccc(NCCCC)c2c1C(=O)c1ccccc1C2=O | inactive |  |
| c1ccc2c(c1)ccc1cc3c(ccc4ccccc43)cc12 | inactive |  |
| N#[N+]c1ccc2c(S(=O)(=O)[O-])cccc2c1O | inactive |  |
| C/C=C\C/C=C/CCCCCCCCOC(C)=O | inactive |  |
| O=C(Nc1ccccc1SSc1ccccc1NC(=O)c1ccccc1)c1ccccc1 | inactive |  |
| C=CC=CC=CCCCCC | inactive |  |
| CCOc1nc(F)cc2nc(S(=O)(=O)Nc3c(Cl)cccc3C(=O)OC)nn12 | inactive |  |
| c1ccc2c(c1)ccc1ncccc12 | inactive |  |
| CCCCCCCCc1ccc(Nc2ccc(CCCCCCCC)cc2)cc1 | inactive |  |
| O=c1c2ccccc2oc2ccccc12 | inactive |  |
| C=CCOCC(O)CCl (configuration not stated) | inactive |  |
| C=CC(=O)OCC(Br)CBr (configuration not stated) | inactive |  |
| COc1ccc2nc(N)sc2c1 | inactive |  |
| C=CCOc1c(Br)cc(Br)cc1Br | inactive |  |
| CCCCC(CC)COC(=O)c1ccccc1O (configuration not stated) | inactive |  |
| O=C(Cl)c1cc(C(=O)Cl)cc(C(=O)Cl)c1 | inactive |  |
| O=Nc1ccc(O)cc1 | inactive |  |
| CCCCC/C=C\C/C=C\CCCCCCCC(=O)OC | inactive |  |
| CCCCCCCCCCCCCCCC[N+](C)(C)CC |  | 5.5 µM (active) |
| CC(C)C(=O)C(C)C | inactive |  |
| COCc1c(C(C)C)nc(C(C)C)c(/C=C/[C@@H](O)C[C@@H](O)CC(=O)O)c1-c1ccc(F)cc1 | inactive |  |
| CC1OC1C1CCC2(C)OC2C1 (configuration not stated) | inactive |  |
